LEDGF integ inh: blocks HIV-1 LEDGF/p75-dependent DNA integration; TR-FRET IN-LEDGF/p75 DNA integration, Eu/Cy5; AID 743269; 0.64% of 370,000 active; inhibition, % at 3.7 µM;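 active = inhibition above the screen-wide mean plus 3 SD, cut at about 13% in these data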;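 note: signal is the Cy5 over europium emission ratio at 671 and 618 nm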
UHRF1 binding: human UHRF1 methylated DNA binding inhibitors; Q96T88; UHRF1 binding to methylated oligo, TR-FRET; inhibition, % at 4.4 µM; 0.75% of 370,000 active; in the data active = inhibition above about 21%;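 note: UHRF1 SRA domain binding a hemimethylated CpG hairpin DNA probe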
MBD2 inh: inhibitors of human MBD2 binding to methylated oligonucleotide; Q9UBB5; TR-FRET; inhibition, % at 4.4 µM; 0.31% of 370,000 active; AID 686964; in the data active = inhibition above about 13%
TCR CD3 inh: human TCR-CD3 binding inhibition; TAMRA-labeled TCR probe fluorescence, biochemical; 0.37% of 360,000 active; inhibition, % at 9.4 µM; in the data active = inhibition above about 19%;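 note: recombinant mutant TCR 2C K166C tagged with TAMRA read by polarization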
Rin1 Abl inh: inhibitors of human Rin1-Abl protein interaction; inhibition, % at 7.35 µM; P00519+Q13671; TR-FRET Rin1/Abl binding, biochemical; 0.4% of 360,000 active; in the data active = inhibition above about 5%, passing the limit was not always enough
IN multimer up: counter-screen for LEDGF/p75 integration inhibitors: HIV-1 integrase multimerization activators | shares compounds with LEDGF integ inh | TR-FRET HIV-1 integrase multimerization, biochemical | activation, % at 7.7 µM | 17% of 2,000 active | AID 1053131; in the data active = activation above about 8.9%
TRFRET interf: counter-screen for LEDGF/p75 integration inhibitors: TR-FRET optical interference. shares compounds with LEDGF integ inh. 2,000 tested, under 10 active. TR-FRET optical interference counterscreen, HIV-1 IN multimerization. inhibition, % at 7.7 µM;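 active = inhibition above the mean over all tested compounds plus 3 SD, which no compound reached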
IN-LEDGF confirm: confirmation of HIV-1 LEDGF/p75-dependent integration inhibitors; shares compounds with LEDGF integ inh; TR-FRET LEDGF/p75-dependent HIV-1 integration, biochemical; inhibition, % at 3.7 µM; 36% of 2,000 active; in the data active = inhibition above about 14%
Of the large screens only hits and unclear results are named; the others gave an inactive call (follow-up assays come after a bar, where shown). This is a sample that favours compounds with a hit; in the whole collection about 2% have one here.

COC(=O)C1CCN(C(=O)CN2C(=O)NC(CC(C)C)C2=O)CC1 (stereo not drawn)	none
Oc1cc(CNC2CCCCC2)c(O)cc1CNC1CCCCC1	LEDGF integ inh 13.8 | IN multimer up inactive | TRFRET interf inactive | IN-LEDGF confirm 24.0
O=C1C2CC=CCC2C(=O)N1c1ccc(NCCc2cccc(F)c2)c([N+](=O)[O-])c1 (stereo not drawn)	LEDGF integ inh 14 | IN multimer up inactive | TRFRET interf inactive | IN-LEDGF confirm inactive
OC1COCOC1C(O)C1OCOCC1O (stereo not drawn)	none
O=C1S/C(=C\C=C\c2ccco2)C(=O)N1c1ccc(O)cc1	LEDGF integ inh 30.5 | IN multimer up 16.9 | TRFRET interf inactive | IN-LEDGF confirm 28.3
CCOc1cccc(-c2cc(=O)[nH][nH]2)c1	LEDGF integ inh 29 | IN multimer up inactive | TRFRET interf inactive | IN-LEDGF confirm inactive
O[C@H]1C[C@H](c2ccccc2)N(CC2CCCCC2)C[C@@H]1n1cc(C2CC2)nn1	none
Fc1ccccc1SCc1nnc(-c2ccccc2Br)o1	none
CCOC(=O)c1oc2c(O)c(O)ccc2c(=O)c1-c1nncn1-c1ccccc1	LEDGF integ inh 45 | IN multimer up inactive | TRFRET interf inactive | IN-LEDGF confirm 40
Cc1nn(CCCC(=O)Nc2sc3c(c2C#N)CCC3)c(C)c1[N+](=O)[O-]	LEDGF integ inh 18 | IN multimer up inactive | TRFRET interf inactive | IN-LEDGF confirm inactive
Cc1cc(NC(=O)CSc2nnc(-c3ccncc3)n2C)n(-c2ccccc2)n1	none
Cn1c(=O)c(C(=O)Nc2ncccc2O)c(O)c2ccccc21	none
O=C(NC1CCN(S(=O)(=O)c2ccccc2)CC1)c1ccccc1	none
Cc1ccc(Nc2nc(N)nc(COC(=O)c3ccc(Br)o3)n2)cc1	none
Cn1c(=O)c2cccnc2c(=O)n1C	none
CCc1ccc(C(=O)NC(=S)Nc2ccc(N3CCOCC3)cc2)cc1	none
C[C@@H]1CN([C@H](C)CO)C(=O)CCCn2cc(nn2)CO[C@H]1CN(C)C(=O)Nc1cccc(Oc2ccccn2)c1	none
CCC1COC(c2cccn2Cc2ccc(Cl)cc2)=N1 (stereo not drawn)	LEDGF integ inh 14.3 | IN multimer up inactive | TRFRET interf inactive | IN-LEDGF confirm inactive
COC(=O)[C@]1(Cc2ccccc2)N[C@H](CN(C)S(=O)(=O)c2ccc(C(F)(F)F)cc2)[C@@H]2C(=O)N(Cc3ccccc3)C(=O)[C@@H]21	none
Nc1cc(=O)[nH]c(SCC(=O)NC2CCCCCCC2)n1	LEDGF integ inh 70 | IN multimer up inactive | TRFRET interf inactive | IN-LEDGF confirm 14
Cc1ccc(S(=O)(=O)N2CCOCC2)cc1C(=O)OCC(=O)NC1CC1	none
CC(=O)Nc1ccc(Oc2cnccn2)cc1	LEDGF integ inh 29.0 | IN multimer up inactive | TRFRET interf inactive | IN-LEDGF confirm inactive
O=C1CCCN1CC(O)CS(=O)(=O)Cc1ccccc1 (stereo not drawn)	none
Cc1ccc(NC(=O)[C@H](NC(=O)[C@@H]2Cc3ccccc3CN2)c2ccccc2)c(C)c1	none
O=C1CC(SC(=S)C2CCCC2=O)C(=O)N1 (stereo not drawn)	LEDGF integ inh 23.7, UHRF1 binding 53.6, MBD2 inh 17.3 | IN multimer up inactive | TRFRET interf inactive | IN-LEDGF confirm 21.9
O=C(CN(C(=O)c1csnn1)c1ccc2c(c1)OCCO2)NCc1ccccc1	LEDGF integ inh 25.8 | IN multimer up inactive | TRFRET interf inactive | IN-LEDGF confirm inactive
Cn1c(NC(=O)c2ccco2)cc(=O)n(C)c1=O	LEDGF integ inh 24.3 | IN multimer up inactive | TRFRET interf inactive | IN-LEDGF confirm inactive
O=C(NCc1ccncc1)C1CCN(S(=O)(=O)c2cc(Cl)ccc2Cl)CC1	LEDGF integ inh 20 | IN multimer up inactive | TRFRET interf inactive | IN-LEDGF confirm inactive
CN(C)C(=S)NC(=S)Nc1ccc2ccccc2c1	LEDGF integ inh 15.9 | IN multimer up inactive | TRFRET interf inactive | IN-LEDGF confirm 17.5
COC(=O)[C@]1(C)N[C@H](CN(C)S(=O)(=O)c2ccc(C(F)(F)F)cc2)[C@@H]2C(=O)N(C)C(=O)[C@@H]21	LEDGF integ inh 36 | IN multimer up inactive | TRFRET interf inactive | IN-LEDGF confirm inactive
Cc1ccc(S(=O)(=O)N2[C@H](CC(=O)c3cccc4ccccc34)OC[C@@H]2C)cc1	LEDGF integ inh 14 (no result: Rin1 Abl inh) | IN multimer up inactive | TRFRET interf inactive | IN-LEDGF confirm inactive
O=C(O)C1C(c2ccccc2)c2ccccc2C(O)C1CO (stereo not drawn)	none
CCC(=O)Nc1cccc(-c2cc3ccccc3oc2=O)c1	none
CCCCNC(=O)C1c2ccccc2OCC(=O)N1Cc1ccccn1 (stereo not drawn)	LEDGF integ inh 29.7 (no result: Rin1 Abl inh) | IN multimer up inactive | TRFRET interf inactive | IN-LEDGF confirm inactive
CCN(CC)S(=O)(=O)c1cc(C(=O)Nc2cc(C)[nH]n2)ccc1Cl	none (no result: LEDGF integ inh, UHRF1 binding, MBD2 inh, TCR CD3 inh)
Cc1nc(NCCCn2ccnc2)c2ccccc2n1	LEDGF integ inh 71 | IN multimer up inactive | TRFRET interf inactive | IN-LEDGF confirm inactive
Cc1cc(C(=O)Nc2cccc3c2O[C@@H](CN(C)S(C)(=O)=O)[C@H](C)CN([C@@H](C)CO)C3=O)n(C)n1	none
Cc1cc(-c2csc(NC(=O)c3ccc(=O)[nH]c3)n2)c(C)n1Cc1ccccc1	LEDGF integ inh 16.9 | IN multimer up inactive | TRFRET interf inactive | IN-LEDGF confirm 25.9
O=C(OCC#CCSc1nnc(-c2cccc3ccccc23)o1)c1ccc(F)cc1F	none (no result: TCR CD3 inh, Rin1 Abl inh)
CC(C)C(=O)Nc1cc(S(=O)(=O)N2CCOCC2)ccc1N1CCCCC1	none
O=C(N/N=C/C=C/c1ccco1)C(O)c1ccccc1 (stereo not drawn)	LEDGF integ inh 26 | IN multimer up inactive | TRFRET interf inactive | IN-LEDGF confirm 26
CCOC(=O)C1=C(N)n2c(s/c(=C\c3ccco3)c2=O)=C(C(=O)OC(C)C)C1c1ccco1 (stereo not drawn)	LEDGF integ inh 51, UHRF1 binding 21 | IN multimer up inactive | TRFRET interf inactive | IN-LEDGF confirm inactive
COC1C(O)C(O)C(O)C(O)C1O (stereo not drawn)	none
CN(C1=C(N2CCCCC2)C(=O)c2ccccc2C1=O)c1ccccc1	LEDGF integ inh 16 | IN multimer up inactive | TRFRET interf inactive | IN-LEDGF confirm inactive
